Experimental data published in PubChem BioAssay (NCI).
About 79,000 compounds went through this panel and 15% of them were active in at least one assay; those are over-represented in the sample as a whole. Active and inactive are the calls of the source. Rule as the data show it: active = growth inhibition above about 70%; inactive = the rest.

Assay: NCI Yeast Anticancer Drug Screen. Data for the rad50EPP+ strain (AID 151);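 also: 0% = growth of vehicle-treated control cultures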
Conditions: S. cerevisiae rad50 mutant strain, stronger effect = higher value
Description: Growth inhibition of yeast strains with defined genetic alterations is measured as a screen for potential anti-cancer activity. Selected strains with alterations in DNA damage repair or cell cycle control were exposed to compounds and growth inhibition was measured relative to vehicle treated controls. The strain used in this assay is rad50EPP+

Measured: growth inhibition

COc1ccc2c(c1)CCCC(Br)C2=O (stereo not given)
active: at 100.0 µM 97%
inactive: at 1.2 µM 5% | at 3.7 µM 28% | at 11.0 µM 30% | at 33.0 µM 67%

CC1(c2ccccc2)O[C@@H]2C[C@H]3[C@@H]4CCC5=CC(=O)C=C[C@]5(C)[C@@]4(F)[C@@H](O)C[C@]3(C)[C@]2(C(=O)CO)O1 (stereo not given in full)
inactive: at 1.2 µM 3% | at 3.7 µM 3% | at 11.0 µM 7% | at 33.0 µM 11% | at 100.0 µM 23%

CCN1CCC(O)(c2ccc(Oc3ccc(C)cc3)cc2)C(C(=O)c2ccc(Oc3ccc(C)cc3)cc2)C1 (stereo not given)
inactive: at 1.2 µM -17% | at 3.7 µM 15%
active: at 11.0 µM 96% | at 33.0 µM 94% | at 100.0 µM 93%

COC(=O)c1ccccc1N=NNc1cccc(SC)c1
inactive: at 1.2 µM 9% | at 3.7 µM 21% | at 11.0 µM 39% | at 33.0 µM 47% | at 100.0 µM 36%

O=[N+]([O-])c1cc[n+]([O-])c(Cl)c1
inactive: at 1.2 µM 8% | at 3.7 µM 14% | at 11.0 µM 44%
active: at 33.0 µM 94% | at 100.0 µM 98%

O=C(O)CNC(c1ccccc1)(c1ccccc1)c1ccccc1
inactive: at 1.2 µM 11% | at 3.7 µM 4% | at 11.0 µM -6% | at 33.0 µM -3% | at 100.0 µM -5%

COc1ccc2nc3cccc([N+](=O)[O-])c3c(NCCCCCC(=O)O)c2c1
inactive: at 1.2 µM 38%
active: at 3.7 µM 81% | at 11.0 µM 95% | at 33.0 µM 97% | at 100.0 µM 98%

CCO/C=C1\SC(=S)N(c2ccc(OCC)cc2)C1=O
active: at 100.0 µM 76%
inactive: at 1.2 µM -38% | at 3.7 µM -21% | at 11.0 µM -6% | at 33.0 µM 42%
